ATXN2 expr inh: ATXN2 expression inhibition. Potency, µM (titrated, usually from 57 µM), hits mostly inhibitors. 360,000 compounds, 0.72% hits. AID 1745845. HEK-293 ATXN2-luciferase reporter, luminescence, 24 h; further: nearly all actives have a fitted effect of over 55% in size
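ATXN2-luciferase reporter cells (luciferase flanked by upstream and downstream ATXN2 gene portions) were treated 24 h at 37 °C with compounds at up to 57 uM. SteadyGlo luminescence gave expression; GF-AFC fluorescence gave viability.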
ATXN viability: cell viability loss in ATXN counter-screen | S2 cells (HEK-293 line with an ATXN2-luciferase reporter) viability, CellTiter-Fluor protease fluorescence, 24 h | Potency, µM (top dose mostly 56.7 µM), most hits filed as cytotoxic | 400,000 compounds, 0.49% hits; further: nearly all actives have a fitted effect of over 40% in size
HT1080NT lethal: kills 2HG-producing HT-1080-NT fibrosarcoma cells. HT-1080-NT fibrosarcoma viability, CellTiter-Glo ATP luminescence, 48 h. 360,000 compounds, 1.6% hits. AID 686970. Potency, µM (top dose mostly 46.1 µM), most hits filed as cytotoxic;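 further: NT is the 2HG producing partner of a matched IDH1 knockdown line; nearly all actives have a fitted effect of over 55% in size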
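Toxicity toward the 2HG-producing NT line was scored as %Activity, normalised to DMSO and no-cell wells, from CellTiter-Glo luminescence after 48 hours' treatment.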
KB-V1 MDR tox: kills drug-selected multidrug resistant KB-V1 cells. 400,000 compounds, 3.4% hits. KB-V1 MDR cells viability, CellTiter-Glo, 72 h. Potency, µM (titrated, usually from 46.1 µM), actives largely listed as cytotoxic; further: nearly all actives have a fitted effect of over 60% in size
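Readout: CellTiter-Glo luminescence, 10 min after addition. Cells: KB-V1 MDR subline, 72 h at 37 degrees C with compound. Analysis: corrected, normalized data fitted to concentration-effect curves.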
KB-3-1 cytotox: KB-3-1 parental cell cytotoxicity | AID 1347075 | Potency, µM (highest dose often 46.1 µM), most hits filed as cytotoxic | KB-3-1 viability, CellTiter-Glo ATP luminescence, 72 h | 400,000 compounds, 1.4% hits; further: nearly all actives have a fitted effect of over 60% in size
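KB-3-1 cells, DMEM (no phenol red) + 10% FBS; compound by pin transfer, 72 h, 37 °C. Readout: CellTiter-Glo luminescence after 10 min. Data normalized, curve-fitted.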
HT1080 IDH1KD tx: kills HT-1080 cells with IDH1 knockdown; Potency, µM (top dose mostly 46.1 µM), actives largely listed as cytotoxic; 360,000 compounds, 2% hits; HT-1080 IDH1 knockdown viability, ATP luminescence, 48 h
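Luminescent ATP read-out (CellTiter-Glo, 10 min at room temperature) after 48 h compound exposure at 37 °C gave viability of IDH1-knockdown HT-1080 cells. Activity was normalised to DMSO and cell-free wells, then fitted as concentration-response curves.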
Large screens that a line does not name were inactive; ! = not confirmed by another sample. In the library only some 6.2% were active in any assay of this set; here they are far more common. The call rests on the fitted dose curve; in most records, active means well fitted curve in the direction sought with a large enough effect; inconclusive means small, poorly fitted or top-dose-only effect, or another doubt; inactive means no such curve, though single readings can be large; an effect the other way counts as inactive or inconclusive.

COc1ccc(-c2cc(C(=O)N3CCN(c4ccccc4)CC3)c3ccccc3n2)cc1	ATXN viability inconclusive, HT1080NT lethal inconclusive, KB-V1 MDR tox 7.3µM, KB-3-1 cytotox inconclusive, HT1080 IDH1KD tx 1.8µM
CN(C)CCNC(=O)CN1C(=O)CCn2nc(-c3cn(C)c4ccccc34)cc21	none (no result: HT1080NT lethal, HT1080 IDH1KD tx)
COc1ccc(OC)c2[nH]c(=O)c(CCNC(=O)c3ccc(S(=O)(=O)N(C)C)cc3)cc12	none
COc1cc(/C=N/Nc2nc(Nc3ccc(C)cc3)nc(-n3nc(C)cc3C)n2)cc(OC)c1OC	HT1080NT lethal 4.5µM, KB-V1 MDR tox inconclusive, HT1080 IDH1KD tx 2.8µM
Nc1nnnn1/N=C/C=C/c1ccccc1	none
COc1ccc(-c2cc(C(=O)NCCc3ccccc3)c3c(-c4ccc(Cl)cc4)[nH]nc3n2)cc1	ATXN viability inconclusive, KB-V1 MDR tox 23µM (no result: HT1080NT lethal, HT1080 IDH1KD tx)
Fc1ccc(Nc2nc(N3CCOCC3)c3ccccc3n2)cc1	KB-V1 MDR tox 16µM, KB-3-1 cytotox inconclusive
COc1ccc(NC(=O)Cc2nnc(SCC(=O)NC3CCCCC3C)n2C)cc1 (configuration not stated)	none
COc1ccc(-c2c(-c3ccc(O)cc3O)n[nH]c2C(F)(F)F)cc1	HT1080NT lethal inconclusive, HT1080 IDH1KD tx inconclusive
O=P(Cc1ccccc1)(Cc1ccccc1)c1ccccc1	KB-V1 MDR tox 18µM
COc1cc(OC)cc(C(=O)NNC(=O)c2ccc3ccccc3n2)c1	ATXN2 expr inh inconclusive, ATXN viability inconclusive, HT1080NT lethal inconclusive, KB-V1 MDR tox inconclusive, KB-3-1 cytotox inconclusive, HT1080 IDH1KD tx 21µM
Cc1cc(N2C(=O)C(O)=C(C(=O)c3ccc(C)o3)C2c2cccs2)no1 (configuration not stated)	KB-V1 MDR tox 5.2µM, KB-3-1 cytotox inconclusive
COc1cc(/C=N/Nc2nc(Nc3ccccc3)nc(-n3nc(C)cc3C)n2)cc(OC)c1OC	ATXN viability inconclusive, HT1080NT lethal inconclusive, KB-V1 MDR tox 7.3µM, KB-3-1 cytotox inconclusive, HT1080 IDH1KD tx 15µM
O=C(CCCOc1ccccc1)NC1CCCc2ccccc21 (configuration not stated)	KB-V1 MDR tox 18µM
CC(C)(C)OC(=O)NCCCCCNC(=O)c1nc[nH]c1C(=O)NCCCCCNC(=O)OC(C)(C)C	ATXN2 expr inh 22µM, ATXN viability 25µM, KB-V1 MDR tox inconclusive, KB-3-1 cytotox inconclusive
CCCCOc1ccc(C(=O)CCN2CCOCC2)cc1	ATXN2 expr inh 19µM, HT1080NT lethal inconclusive (no result: ATXN viability)
C=C1C(=O)C=C2CN(C(=O)c3ccccc3)[C@@](Cc3ccc(F)cc3)(C(=O)OC)[C@@H]12	ATXN2 expr inh 3.2µM, ATXN viability 4.5µM, HT1080NT lethal 12µM, KB-V1 MDR tox 4.6µM, KB-3-1 cytotox 5.2µM, HT1080 IDH1KD tx 5.8µM
O=C(Nc1nnc(-c2ccncc2)s1)Oc1ccc2ccccc2c1	KB-3-1 cytotox inconclusive (no result: ATXN2 expr inh, ATXN viability, HT1080NT lethal, HT1080 IDH1KD tx)
COC(=O)[C@@]1(Cc2ccc(OC)cc2)[C@H]2c3cc(C(=O)N(C)C)n(C[C@H](O)CO)c3C[C@H]2CN1C(=O)c1ccccc1	none
CCC(C)Sc1cccc(-c2nc3ccc(C)cn3c2NCc2ccccc2)c1 (configuration not stated)	ATXN2 expr inh inconclusive, ATXN viability inconclusive, HT1080NT lethal inconclusive, KB-V1 MDR tox 18µM!, KB-3-1 cytotox inconclusive, HT1080 IDH1KD tx inconclusive
CCC1=NN(C(=O)C(=O)Nc2ccccc2OC)C(O)(C(F)(F)F)C1 (configuration not stated)	HT1080NT lethal 2.8µM, HT1080 IDH1KD tx 1.4µM
COc1cc(/C(C)=C/c2ccccc2)c2c(c1)oc1ccccc12	none (no result: ATXN2 expr inh, ATXN viability, HT1080NT lethal, HT1080 IDH1KD tx)
CSCCC(C(=O)NC(C)(C)C)n1c(-c2ccc3c(c2)OCO3)nc2ccccc21 (configuration not stated)	KB-V1 MDR tox inconclusive (no result: ATXN2 expr inh, ATXN viability)
CCn1c(COc2ccccc2)nnc1SCC(=O)Nc1cc(OC)ccc1OC	KB-V1 MDR tox 13µM
CCn1c(=N)c(C(=O)NC)cc2c(=O)n3cccc(C)c3nc21	ATXN2 expr inh inconclusive (no result: ATXN viability)
CCCn1nnc(NC(=O)c2ccc(Br)cc2)n1	HT1080 IDH1KD tx inconclusive
COc1ccc(-c2nc3c4ccccc4n(CC(=O)N4CCN(c5ccccc5OC)CC4)c(=O)n3n2)cc1	none (no result: HT1080NT lethal, HT1080 IDH1KD tx)
O=c1cc(-c2ccc(O)c(O)c2)oc2c1ccc1ccccc12	ATXN2 expr inh inconclusive

From PubChem
